# Compound activity: PubChem, National Center for Advancing Translational Sciences (NCATS)
# TRHR enhancer: qHTS for Small Molecule Agonists and Allosteric Enhancers of Human TRH Receptor: Primary Screen for Enhancers. TRHR cells, fluo-8 calcium fluorescence, EC20 TRH enhancement. enhancement, % at 2 µM. 0.66% of 360,000 active; in the data active means enhancement above about 30%; further: 0% is about no effect
#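 Enhancer read-out: after compound pinning and an initial kinetic agonist-mode read, an EC20 of TRH (10 nM final) was injected and fluo-8 calcium signal (Ex 480/Em 530) followed at 1 s/cycle for 100 cycles in TRHR-expressing cells.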
# D1 antagonist: Antagonist of Human D 1 Dopamine Receptor: qHTS; D(1A) dopamine receptor (Homo sapiens), P21728; 3.2% of 360,000 active; activity change, negative = inhibition, % at 10 µM; HEK293 TREx D1 cells, calcium flux, dopamine EC80; hits give low values; in the data active means activity change below about -30%; further: on the % scale 0 is the no-effect control and ±100 the full control effect
# Target sequence (P21728 whole entry, looked up): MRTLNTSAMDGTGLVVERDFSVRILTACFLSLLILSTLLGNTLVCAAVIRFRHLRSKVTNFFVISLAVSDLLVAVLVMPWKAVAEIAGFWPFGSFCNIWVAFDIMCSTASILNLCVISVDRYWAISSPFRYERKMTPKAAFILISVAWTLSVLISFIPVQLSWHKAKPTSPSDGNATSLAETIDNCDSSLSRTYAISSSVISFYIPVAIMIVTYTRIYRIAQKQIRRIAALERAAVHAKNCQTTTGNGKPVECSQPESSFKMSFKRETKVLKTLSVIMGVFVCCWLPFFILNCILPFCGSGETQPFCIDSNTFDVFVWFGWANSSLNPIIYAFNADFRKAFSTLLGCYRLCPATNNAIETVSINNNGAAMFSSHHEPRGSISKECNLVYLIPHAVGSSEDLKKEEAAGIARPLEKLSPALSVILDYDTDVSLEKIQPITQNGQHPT
#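 Compound effects on dopamine-evoked calcium signalling were measured in tetracycline-induced HEK293 Trex D1 cells. Dopamine at EC80 followed a 180 s compound pre-read, and fluorescence was tracked kinetically for 180 s more.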
# D1 ag: Allosteric Agonists of the Human D1 Dopamine Receptor: qHTS | 1% of 360,000 active | D(1A) dopamine receptor (Homo sapiens), P21728 | HEK293 T-REx D1 cells, calcium flux, agonist mode | activation, % at 2 µM; further: 0% is about no effect
#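 Agonism was scored from calcium flux recorded over 180 s (1 read/s) after pintool compound addition, following a 10-cycle baseline. Cells were inducible force-coupled HEK293 TREx D1, plated overnight at 30 C and loaded with no-wash calcium dye.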
# TRHR agonist: qHTS for Small Molecule Agonists and Allosteric Enhancers of Human TRH Receptor: Primary Screen for Agonists | AID 493084, 2011 | 0.18% of 360,000 active | TRHR cells, calcium flux fluo-8, FDSS agonist mode | activation, % at 2 µM; further: 0% is about no effect
#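 Fluo-8-loaded TRHR cells; 10 s baseline, compound added, kinetic Ca2+ fluorescence read 1/s, agonist mode.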
# D1 PAM: Potentiators of Human D1 Dopamine Receptor: qHTS. AID 504651, 2011. HEK293 TREx D1 cells, calcium flux, dopamine EC20 potentiation. 0.036% of 360,000 active. potentiation, % at 10 µM; in the data active means potentiation above about 30%; further: 0% is about no effect
# * marks the source's active call; other numbers are inactive results; . = not tested or not shown. Sampled rows, rich in hits. Any-hit rate of the full collection: about 4.7%. Unless noted, no stated cut-off is given here; in the data, active means activation above about 30%; inactive means the rest.
SMILES,TRHR enhancer,D1 antagonist,D1 ag,TRHR agonist,D1 PAM
COc1ccc(CNC(=O)C2CCN(S(=O)(=O)c3c(C)noc3/C=C/c3cccs3)CC2)cc1,1,8,3,1,1
COc1ccc(NC(=O)N2CCN(c3cc(-c4noc(C)n4)ccc3C)CC2)c(OC)c1,-6,-14,2,-1,-3
CCCCOc1ccc(C(=O)Nc2ccc3c(c2)CCCN3C(=O)c2cccs2)cc1,-3,-6,4,1,0
COc1ccccc1N1CCN(C(=O)c2cc(-c3ccc(C)c(F)c3)on2)CC1,-3,-81*,2,0,-1
CN(c1cccc(NC(=O)CN(c2ccc(Cl)c(Cl)c2)S(=O)(=O)c2ccccc2)c1)S(C)(=O)=O,5,-10,4,0,7
Cc1ccc(NC(=O)COC(=O)Cc2ccsc2)c(C)c1,17,-34*,0,-2,-3
COc1ccc(C(=O)N/N=C(\C)c2cccc(NC(=O)c3ccc(F)cc3)c2)c(OC)c1,-1,-37*,5,0,-5
COc1ccccc1OCCn1ccnc1,-1,11,1,1,6
CCOCCCNC(=O)C(c1ccccc1)N(Cc1ccc2c(c1)OCO2)C(=O)c1ccc(NC(C)=O)cc1 (centres undefined),0,5,-1,0,3
Cc1cc(-c2nnc3n2N=C(c2ccc(-c4ccccc4)cc2)CS3)n[nH]1,-6,1,63*,0,-4
O=C(CSc1ccncc1)Nc1ccc2ccccc2c1,-2,-31*,14,0,-9
Cc1[nH]c2ccccc2c1CN1CCC(Cc2ccccc2)CC1,1,-63*,90*,-3,1
CCCCC(CC)C(=O)Nc1cc(C(=O)NCCC)ccc1N1CCC2(CC1)CC(c1ccccc1)=NO2 (centres undefined),38*,-16,3,0,4
Clc1ccccc1OCc1nnc(-c2ccccc2Br)o1,-8,-4,3,0,-2
Cc1sc2ncnc(N/N=C/c3ccc(O)cc3)c2c1C,1,-86*,1,1,-6
CCOC(=O)c1c(C)[nH]c(CCC(=O)Nc2cc(C)cc(C)c2)c1C,-1,0,3,-1,-4
COc1ccc(CNc2nc3c(-c4ccccc4)nnn3c3ccccc23)cc1,-1,-15,1,0,4
CC(=O)Nc1ccc(OS(=O)(=O)c2c(C)cc(C)cc2C)cc1,-5,-66*,4,1,-2
COc1ccc(-c2nc3sc(CCNS(=O)(=O)c4c(C)cc(C)cc4C)c(C)n3n2)cc1,2,.,3,1,1
Cc1cccc(/N=C/c2c(O)[nH]c3ccccc23)n1,-6,-14,33*,0,-8
O=C(C[n+]1cccc(CNC(=O)c2ccc(OC(F)F)cc2)c1)Nc1ccccc1Cl,9,-32*,1,1,-2
COc1cc(C2C(C#N)=C(C)NC3=C2C(=O)c2ccccc23)cc(OC)c1OC (centres undefined),-3,-53*,0,0,-6
NC(=O)c1ccc(SCC(=O)OCC(=O)N2CCCC2=O)c([N+](=O)[O-])c1,0,-43*,1,0,-1
Cc1ccc(-n2cc(C(=O)OCc3ccc(Cl)cc3)c3ccccc3c2=O)cc1,8,6,0,0,-2
Cc1ccc(S(=O)(=O)N(C)c2cc(S(=O)(=O)N3CCOCC3)c(C)cc2C)cc1,-6,-3,4,-1,7
SMILES,TRHR enhancer,D1 antagonist,D1 ag,TRHR agonist,D1 PAM
CCC(=O)N1CCc2cc(S(=O)(=O)NC(C(=O)NCCc3cccc(C)c3)C(C)C)ccc21 (centres undefined),-2,-62*,0,-1,-2
O=C(O)CCN1C(=O)C2C3c4ccccc4C(c4ccccc43)C2C1=O (centres undefined),3,9,5,1,-7
COc1ccc(NC(=O)CC2C(=O)N(c3ccccc3)C(=O)N2Cc2cccnc2)cc1 (centres undefined),3,-4,2,0,-3
COc1ccc(-c2cc(C(=O)OCc3ccccn3)c3ccccc3n2)cc1,-9,-34*,13,1,-7
Cc1nc2ccc(S(=O)(=O)CCC(=O)Nc3ccc(F)cc3C)cc2s1,29,10,1,0,-3
CN(Cc1ccccc1F)C(=O)c1ccc(Oc2ccccc2)cc1,-7,-31*,3,0,-9
CC1(C)CSC(=NCc2ccccc2)N1C(=O)c1cccc([N+](=O)[O-])c1,-29,-38*,85*,56*,-5
COc1ccc(OC)c(C(=O)CSc2ncc3c(n2)-c2ccccc2N(Cc2ccccc2C)S3(=O)=O)c1,0,4,0,0,-1
COc1ccc(-c2cn3nc(SCC(=O)Nc4ccccc4F)ccc3n2)cc1,-11,-1,1,-1,2
CCOC(=O)Cn1c(=O)n(C2CCCCC2)c2nc(-c3ccc(C(C)C)cc3)nc(C(N)=O)c21,-4,-51*,0,0,0
CCOc1cc(CNc2ccc(O)cc2)ccc1OCc1ccc(Cl)cc1,8,-30*,2,0,-7
O=C(CNC(=O)C1CCCC1)OC(C(=O)Nc1cc(C(F)(F)F)ccc1Cl)c1ccccc1 (centres undefined),0,7,10,-1,2
Cc1nnc(N2C(=O)C(O)=C(C(=O)c3ccco3)C2c2ccc(F)cc2)s1 (centres undefined),11,10,36*,21,0
CCOC(=O)c1ccc(NC(=O)C2CCN(C(=O)N3CC(C)Oc4ccc(C)cc43)CC2)cc1 (centres undefined),10,-12,1,0,-1
COc1ccc(C(=O)Nc2ccc3c(c2)N(C)C(=O)c2ccccc2S3)cc1OC,5,4,0,0,-4
O=C(COC(=O)C1CCN(c2ccc(C(F)(F)F)cn2)CC1)c1ccc(F)cc1,3,-35*,43*,0,-7
O=C(Nc1ccc(F)c(Cl)c1)c1ccc2c(=O)n3c(nc2c1)CCCCC3,3,-58*,16,1,-5
CCN(CC)CCNC(=S)Nc1ccc2nc3n(c(=O)c2c1)CCCCC3,9,-5,3,0,-3
NC(=O)[C@@H]1CCCN1Cc1nc(Cc2cccc(C(F)(F)F)c2)no1,-2,-1,1,0,-2
Cc1ccc(NC(=O)c2sc3nc(C)cc(C)c3c2N)cc1,-2,-19,0,0,-6
COc1ccc(C(=O)N/N=C(/C)c2cccc(NC(=O)c3ccccc3F)c2)cc1,-1,-5,4,-1,3
COc1ccc(S(=O)(=O)n2ccc(C)n2)cc1C,0,0,-1,0,3
Cc1[nH]c2ccccc2c1/C=N/Nc1ccc([N+](=O)[O-])cc1,9,-4,125*,38*,-9
